Source: PubChem BioAssay
KB-V1 MDR tox: qHTS assay for MDR1-selective chemotherapeutics: Primary screen using the drug-selected MDR subline cells KB-V1. KB-V1 MDR cells viability, CellTiter-Glo, 72 h. Potency, µM (top dose mostly 46.1 µM), actives largely listed as cytotoxic. 3.4% of 400,000 active. AID 1347076, 2019; further: on the % scale 0 is the no-effect control and ±100 the full control effect; nearly all actives have a fitted effect of over 60% in size
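KB-V1, DMEM (no phenol red) + 10% FBS; cpd pin-transferred, titration series; 72 h, 37 degrees C; CellTiter-Glo, luminescence. Data normalized, curve-fit.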
HT1080-NT tox: qHTS for induction of synthetic lethality in tumor cells producing 2HG: qHTS for the HT-1080-NT fibrosarcoma cell line | 1.6% of 360,000 active | HT-1080-NT fibrosarcoma viability, CellTiter-Glo ATP luminescence, 48 h | Potency, µM (doses to about 46.1 µM), for inactives: at the top dose activity, negative = less viability, most hits filed as cytotoxic | AID 686970, 2013;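 further: NT is the 2HG producing partner of a matched IDH1 knockdown line; 0% = DMSO-treated cells and -100% = media-only wells without cells; nearly all actives have a fitted effect of over 55% in size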
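Toxicity toward the 2HG-producing NT line was scored as %Activity, normalised to DMSO and no-cell wells, from CellTiter-Glo luminescence after 48 hours' treatment.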
HT1080 IDH1KD tx: qHTS for induction of synthetic lethality in tumor cells producing 2HG: qHTS for the HT-1080-IDH1KD cell line; Potency, µM (highest dose often 46.1 µM), inactives show at the top dose activity, negative = toxicity, most hits filed as cytotoxic; 2% of 360,000 active; HT-1080 IDH1 knockdown viability, ATP luminescence, 48 h;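 further: 0% = DMSO wells and -100% = cell-free medium wells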
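HT-1080-IDH1KD cells (IDH1 knocked down), 750/well in RPMI with 5% FBS, treated with compound 48 h at 37 degrees C. Viability by CellTiter-Glo luminescence, normalised to DMSO and no-cell wells; concentration-response curves classed.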
KB-3-1 tox: qHTS assay for MDR1-selective chemotherapeutics: Primary screen using the parental adenocarcinoma cell KB-3-1 | KB-3-1 viability, CellTiter-Glo ATP luminescence, 72 h | Potency, µM (series often up to 46.1 µM), usual class: cytotoxic | 1.4% of 400,000 active | AID 1347075, 2019; further: on the % scale 0 is the no-effect control and ±100 the full control effect; nearly all actives have a fitted effect of over 60% in size
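Parental KB-3-1 adenocarcinoma cells in phenol-red-free DMEM with 10% FBS were pin-treated with compounds at several concentrations, incubated 72 h at 37 °C, and viability read by CellTiter-Glo luminescence; concentration-effect curves were fitted after normalization.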
MCF10A rereplic: A quantitative high throughput screen for small molecules that induce DNA re-replication in MCF 10a normal breast cells. MCF 10A DNA re-replication, Hoechst nuclear intensity, 48 h. Potency, µM (top dose mostly 46.1 µM), for inactives: at the top dose activity, positive = re-replication, usual class: activators. 2.9% of 350,000 active. AID 624296, 2012; further: % of control where 0% means no effect; nearly all actives have a fitted effect of over 50% in size
SW480 rerep: A quantitative high throughput screen for small molecules that induce DNA re-replication in SW480 colon adenocarcinoma cells | Potency, µM (titrated, usually from 46.1 µM), inactives show top-dose re-replication activation, hits mostly activators | 1.8% of 340,000 active | SW480 DNA re-replication, Hoechst DNA content imaging, 48 h; further: % of control where 0% means no effect; nearly all actives have a fitted effect of over 55% in size
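Cells (250 per well) received 23 nL compound or DMSO by pin tool and were kept 48 hr at 37 C, 5% CO2. Nuclei were then stained with Hoechst for 40 min and scanned for DNA content.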
Active calls of the source: *; i = inactive; ? = inconclusive; / = no result given; [ ] = dose if it differs, or a comment. This is a sample that favours compounds with a hit; in the whole collection about 8% have one here. The call rests on the fitted dose curve; in most records, active means well fitted curve in the direction sought with a large enough effect; inconclusive means small, poorly fitted or top-dose-only effect, or another doubt; inactive means no such curve, though single readings can be large; an effect the other way counts as inactive or inconclusive. Potency means the concentration at half of the fitted maximal effect.

SMILES	KB-V1 MDR tox	HT1080-NT tox	HT1080 IDH1KD tx	KB-3-1 tox	MCF10A rereplic	SW480 rerep
O=C(Cn1ncc(Cl)c(Cl)c1=O)N1CCOCC1	i	11.6µM*	13µM*	?	3.66µM*	2.91µM*
COc1cccc2sc(Nc3nnc(-c4cccs4)o3)nc12	?	-28.5%	?	?	23.1µM*	9.1%
CCCCN(C(=O)CCC(=O)O)C1CC(=O)N(c2ccc(OCCC)cc2)C1=O (configuration not stated)	i	22.7%	15.6%	i	-5.5%	-2.7%
CCC(CC)C(=O)N(C)c1c(C)nc2c(OCc3ccccc3C(=O)OC)cccn12	i	-14.2%	-7.8%	i	/	/
O=C(NC1CCCC1)C(c1ccc(F)cc1)N(Cc1ccccc1Cl)C(=O)CCl (configuration not stated)	14.6µM*	?	?	?	?	?
CCc1noc(C)c1C(=O)OCC(=O)Nc1nc(-c2ccc(F)c(F)c2)cs1	2.91µM*	-12.6%	2.1%	i	4.6%	4.2%
CCSc1ccccc1C(=O)N1CCN(Cc2ccc3c(c2)OCO3)CC1	18.4µM*	8.4%	-0.5%	i	1.8%	0.8%
O=C(O)c1ccc(COc2ccc3ccccc3c2/C=C2/NC(=O)N(Cc3ccc(F)cc3)C2=O)cc1	i	?	?	i	18.4µM*	?
COc1ccc(-c2coc3c(C(=O)NCCc4ccccc4)cccc23)c(C)c1	?	?	?	i	/	/
O=C(Nc1ccc(Cl)cc1)Nc1csc([N+](=O)[O-])c1	?	13µM*	10.3µM*	i	?	63.1%
O=C(CN1C(=O)NC2(CCCC2)C1=O)Nc1ccccc1-c1ccccc1	i	3.1%	5.3%	i	4.9%	-0.6%
CS(=O)(=O)c1ccc2nc(NC(=O)C3CC(=O)N(c4ccccc4)C3)sc2c1 (configuration not stated)	i	1.8%	5.9%	i	-3.6%	-0.8%
O=C(Nc1cc(Cl)ccc1Cl)c1ccc2c(c1)N(Cc1cccc(Cl)c1)C(=O)c1ccccc1S2=O (configuration not stated)	i	/	/	i	/	/
CSc1nc(N)nc(SCC(=O)c2ccc(C)cc2)c1C#N	i	?	?	i	5.8µM*	?
CCn1c(=O)c2cc(C(=O)N(C)c3cc(C)ccc3OC)sc2c2ccccc21	23.1µM*	-6.7%	-1.7%	i	?	?
O=C(/C(=C/c1ccccc1Cl)c1ccccc1)N1CCOCC1	23.1µM*	-1.5%	-5.1%	i	14.5%	-0.3%
Cc1ccc(NC(=O)c2cc(N3C(=O)C=CC3=O)ccc2N2CCOCC2)cc1Cl	i	-3.4%	16.4µM*	i	16.4µM*	?
COc1ccc(/C=C2\SC(=O)N(CC(=O)Nc3ccc(F)cc3)C2=O)cc1O	i	-0.9%	-22.9%	i	25.9µM*	-13.0%
Cc1occc1C(=O)N/N=C/C=C/c1ccccc1	i	-7.6%	-6.3%	i	29.4%	69.8%
Cc1ccc(NC(=O)c2cc(=O)c3ccccc3o2)cc1S(=O)(=O)N1CCCCC1	9.2µM*	-24.1%	?	?	?	-2.0%
Cc1nc2sccn2c(=O)c1S(=O)(=O)Nc1ccc(N2CCN(C(=O)C(C)C)CC2)cc1	i	-0.3%	3.3%	i	-3.7%	7.1%
O=[N+]([O-])c1ccc(NNC(=S)Nc2ccccc2)cc1	?	20µM*	?	?	28.7%	-3.8%[9.22 µM]
CCOc1ccc(N(CC(=O)NCc2cccs2)S(=O)(=O)c2c(C)noc2C)cc1	?	-4.3%	-1.5%	i	37.8%	-7.2%
Cn1nc([N+](=O)[O-])nc1Sc1nnc(-c2ccccc2)o1	i	?	?	?	?	4.11µM*
CCN(Cc1ccccc1)S(=O)(=O)CCNC(=O)c1ccccc1	20.6µM*	4.9%	4.3%	i	-4.8%	-6.0%
SMILES	KB-V1 MDR tox	HT1080-NT tox	HT1080 IDH1KD tx	KB-3-1 tox	MCF10A rereplic	SW480 rerep
O=C(N/C=N/OCc1ccc(Cl)cc1Cl)NOCc1ncc(C(F)(F)F)cc1Cl	i	?	25.9µM*	?	?	2.5%[9.22 µM]
CCOc1ccccc1Oc1c(C)oc2cc(OC(=O)N3CCOCC3)ccc2c1=O	23.1µM*	-1.0%	5.1%	i	3.1%	-7.0%
COc1ccc(OCCCn2cc(/C=C3/C(=N)N4C=C(C)SC4=NC3=O)c3ccccc32)cc1	10.3µM*	4.7%	4.1%	i	14.9%	-7.4%
CC1CCC(NC(=O)COC(=O)C2CC3CCCC(C2)C3=O)CC1 (configuration not stated)	i	10.5%	13.1%	i	-3.3%	-4.0%
COc1ccc(CC(N)c2csc(NC(=O)Nc3ccc(OC)cc3)n2)cc1 (configuration not stated)	i	23.1µM*	?	?	/	/
N=c1n(CCN2CCOCC2)c2ccccc2n1CC(O)COc1ccccc1 (configuration not stated)	i	-1.5%	-8.0%	i	-5.1%	-7.0%
O=C(Nc1ccc(F)c(S(=O)(=O)N2CCOCC2)c1)C1CCCCC1	18.4µM*	8.1%	11.1%	i	11.0%	-0.9%
Cc1ccc(NC(=S)N2CCN(Cc3ccc4c(c3)OCO4)CC2)c(C)c1	i	-4.7%	-7.5%	i	?	0.8%[9.22 µM]
CCCCc1n[nH]c(=S)n1Cc1ccc(C)cc1	i	-2.0%	-3.2%	i	-1.9%	-9.8%
C(=C/c1ccnc2nc(SC/C=C/c3ccccc3)nn12)/c1ccccc1	16.4µM*	-17.3%	-0.7%	i	?	?
COc1cc(CCC(=O)Nc2ccc(S(=O)(=O)N3CCCC3)cc2)cc(OC)c1OC	i	1.0%	-3.9%	i	12.0%	-10.2%
COc1ccccc1CN1CCC(CNC(=O)c2cnn(-c3ccc(C)c(C)c3)c2C2CCN(C(=O)OC(C)(C)C)CC2)CC1	i	/	/	i	/	/
CCN1CCN(c2ccc(NC(=O)c3ccc([N+](=O)[O-])o3)cc2Cl)CC1	?	?	13µM*	i	1.3µM*	1.4%
COc1ccc(-c2oc3ncnc(NCCCN4CCOCC4)c3c2-c2ccc(OC)cc2)cc1	18.4µM*	?	?	i	?	?
CCN(CC)C(c1ccc(F)cc1)c1nnnn1C1CCCCC1 (configuration not stated)	i	1.9%	0.8%	i	1.5%	-13.5%
